Out of some 52,000 compounds screened, about 4,300 (8.3%) were called active. Rule as the data show it: active = survival mostly below about 52% (no sharp cut-off); inactive = mostly above about 56%. Only a selection was taken, and actives are over-represented in it overall.
The compounds below were run on DeltatarO mutant (assay: S. aureus survival, RN4220 and DeltatarO strains – OD600, teichoic acid synthesis inhibitors, primary screen (AID 463173)). Conditions: S. aureus RN4220 wild type/DeltatarO growth, OD600, 18 h, stronger effect = lower value, concentration not given here.

| SMILES | survival |
| --- | --- |
| CCSc1nnc(NC(=O)c2cccn(Cc3ccc(Cl)cc3)c2=O)s1 | 73% (inactive) |
| COc1ccc(Br)cc1CN1CCN(C(=O)Cc2ccccc2)CC1 | 73% (inactive) |
| Cc1cc(N)n(C2CCN(C)CC2)n1 | 94% (inactive) |
| COc1ccc(OC)c(NC(=O)Cn2cc(C(=O)c3ccccc3)c3ccccc32)c1 | 59% (inactive) |
| O=C(Nc1ccc(Br)cc1C(=O)c1ccccc1Cl)c1ccc(Br)cc1 | 144% (inactive) |
| CCOc1ccccc1NC(=O)c1cccn(Cc2ccccc2C)c1=O | 70% (inactive) |
| COc1ccc(OCC(=O)N2CCN(CCc3ccncc3)CC2)cc1 | 82% (inactive) |
| OC1(c2cccc(F)c2)CC2CCC(C1)N2Cc1nnnn1CCc1ccccc1 (stereo not drawn) | 85% (inactive) |
| Cc1ccc(-n2c(/C=C/c3ccc(Br)s3)nc3ccccc3c2=O)cc1 | 85% (inactive) |
| CSc1ccc(C(c2c(O)c3ccccc3oc2=O)c2c(C)n(C)n(-c3ccccc3)c2=O)cc1 (stereo not drawn) | 128% (inactive) |
| CCCC1=Nc2cc(C(=O)NCCCN(CC)CC)ccc2Sc2ccccc21 | 138% (inactive) |
| CC(=O)NC1CC2CCC(C1)N2 (stereo not drawn) | 98% (inactive) |
| CCCCC12CN3CC(C)(CN(C1)C3c1ccccn1)C2=O (stereo not drawn) | 79% (inactive) |
| CCCC1=Nc2cc(C(=O)NC3CCC(C)CC3)ccc2Sc2ccccc21 (stereo not drawn) | 39% (active) |
| CCOC(=O)c1ccc(NC(=O)c2cccn(Cc3ccccc3F)c2=O)cc1 | 86% (inactive) |
| Cc1ccc(Cn2cccc(C(=O)Nc3ccc4c(c3)OCCO4)c2=O)cc1 | 83% (inactive) |
| CSc1ccc(CN2CCN(C(=O)COc3cccc(C)c3)CC2)cc1 | 84% (inactive) |
| Nc1c(C(=O)Nc2cccc(Br)c2)sc2nc3c(cc12)N1CCC3CC1 | 40% (active) |
| Cc1ccc(-n2c(/C=C\c3ccc(F)cc3)nc3ccccc3c2=O)cc1Cl | 90% (inactive) |
| CCNCC1(c2ccc(OC)c(OC)c2)CCCC1 | 94% (inactive) |
| Nc1c(C(=O)Nc2ccc(Cl)c(C(F)(F)F)c2)sc2nc3c(cc12)N1CCC3CC1 | 4% (active) |
| Cc1cc(OCC(=O)N2CCN(CCc3ccncc3)CC2)ccc1Cl | 49% (inactive) |
| CCN(CC)C(=O)c1ccc(NC(=O)CCn2nc(-c3ccc(C)cc3)c3ccccc3c2=O)cc1 | 61% (inactive) |
| O=C(Nc1ccc2c(c1)OCCO2)c1cccn(Cc2cccc(F)c2)c1=O | 84% (inactive) |

| SMILES | survival |
| --- | --- |
| COc1ccc(-c2nc(CN3C(=O)CN=C(c4ccccc4Cl)c4cc(Cl)ccc43)c(C)o2)cc1OC | 63% (inactive) |
| Cc1cc(C)cc(OCC(=O)Nc2ccc(Cl)cc2C(=O)c2ccccc2)c1 | 82% (inactive) |
| Cc1cccc(-n2c(/C=C/c3c(C)[nH]c4ccccc34)nc3ccccc3c2=O)c1 | 120% (inactive) |
| O=c1c2ccccc2[nH]c(=S)n1-c1ccccc1 | 90% (inactive) |
| CC(c1ccccc1)n1cncc1C(=O)N1CCCC1=O (stereo not drawn) | 87% (inactive) |
| CCOc1ccc(CN(CCc2ccc3c(c2)OCO3)Cc2cc(OC)ccc2O)cc1 | 62% (inactive) |
| Cc1cccc(-n2c(/C=C/c3c[nH]c4ccccc34)nc3ccccc3c2=O)c1 | 26% (active) |
| CCc1ccc(-n2nc(C)c3c2NC(=O)CSC3c2ccc(OC)cc2OC)cc1 (stereo not drawn) | 60% (inactive) |
| Cc1cccc(Cn2cccc(C(=O)Nc3cc(C)on3)c2=O)c1 | 73% (inactive) |
| CCN(CC)C(=O)c1ccc(NC(=O)c2ccc(-c3nn(C)c(=O)c4ccccc34)cc2)cc1 | 68% (inactive) |
| Cc1cccc(-n2c(/C=C/c3ccccc3O)nc3ccccc3c2=O)c1 | 0% (active) |
| Cc1ccc(-n2c(/C=C/c3cccc(C(F)(F)F)c3)nc3ccccc3c2=O)cc1 | 72% (inactive) |
| CCN(CC)CCSc1nc2ccccc2c(=O)n1-c1ccc(Cl)cc1 | 148% (inactive) |
| CC(C)(C)c1ccc(C(=O)Nc2ccc(Cl)cc2C(=O)c2ccccc2)cc1 | 6% (active) |
| O=C(COc1ccc2ccccc2c1)N1CCN(Cc2ccncc2)CC1 | 67% (inactive) |
| COc1ccc(C=C2C(=O)NC(=S)NC2=O)cc1 | 96% (inactive) |
| O=C(CCc1nc(C2=CCN(Cc3cccc(Cl)c3)CC2)no1)Nc1ccccc1F | 81% (inactive) |
| N#CSCC(=O)N1c2ccccc2CCc2ccccc21 | 3% (active) |
| Cc1ccc(-n2c(/C=C/c3cccc4ccccc34)nc3ccccc3c2=O)cc1 | 77% (inactive) |
| Cc1ccccc1-n1nc(C)c2c1NC(=O)CSC2c1ccccc1C(F)(F)F (stereo not drawn) | 39% (active) |
| CCOc1ccc2nc(NC(=O)c3cccn(Cc4ccccc4Cl)c3=O)sc2c1 | 87% (inactive) |
| CN1C(=O)C(Cc2nc3ccccc3c(=O)n2-c2ccccc2)c2ccccc21 (stereo not drawn) | 85% (inactive) |
| COc1ccc(Br)cc1C1SCC(=O)Nc2c1c(C)nn2-c1ccccc1C (stereo not drawn) | 43% (inactive) |
| Cc1cc(C=C(C#N)C#N)c(C)n1C1CCCC1 | 64% (inactive) |

— PubChem BioAssay AID463173 (ICCB-Longwood Screening Facility, Harvard Medical School, 2010)
